# Data published in PubChem BioAssay (NCI).
# This is part of a sample that, as a whole, favours compounds with a hit. Of some 83,000 tested, about 20% had one in any assay.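 Values shown are percent growth following 48 h exposure of cells in 96-well plates to a single concentration of compound; below 10 was considered active.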 Values without a mark were called inactive. The source made the active and inactive calls.
# Assays:
# Assay in all cases: NCI-60 one-dose screen, 48 h (100 = growth as untreated, 0 = no growth, -100 = all killed)
# Settings in all cases: 10 µM unless noted
# DU-145 prostate = system: DU-145 prostate
# K-562 leukemia = system: K-562 leukemia
# MALME-3M melanoma = system: MALME-3M melanoma
# MDA-MB-231 breast = system: MDA-MB-231 breast
# RXF 393 renal = system: RXF 393 renal
# SF-268 CNS = system: SF-268 CNS
# SF-295 CNS = system: SF-295 CNS
# SF-539 CNS = system: SF-539 CNS
# UACC-257 melanoma = system: UACC-257 melanoma
# M14 melanoma = system: M14 melanoma
# HCT-15 colon = system: HCT-15 colon
# HT29 colon = system: HT29 colon
# SNB-75 CNS = system: SNB-75 CNS
# SNB-19 CNS = system: SNB-19 CNS
# U251 CNS = system: U251 CNS
# PC-3 prostate = system: PC-3 prostate
# SK-MEL-5 melanoma = system: SK-MEL-5 melanoma
# LOX IMVI melanoma = system: LOX IMVI melanoma
# SK-MEL-28 melanoma = system: SK-MEL-28 melanoma
# UACC-62 melanoma = system: UACC-62 melanoma
Structure (SMILES),growth (DU-145 prostate),growth (K-562 leukemia),growth (MALME-3M melanoma),growth (MDA-MB-231 breast),growth (RXF 393 renal),growth (SF-268 CNS),growth (SF-295 CNS),growth (SF-539 CNS),growth (UACC-257 melanoma),growth (M14 melanoma),growth (HCT-15 colon),growth (HT29 colon),growth (SNB-75 CNS),growth (SNB-19 CNS),growth (U251 CNS),growth (PC-3 prostate),growth (SK-MEL-5 melanoma),growth (LOX IMVI melanoma),growth (SK-MEL-28 melanoma),growth (UACC-62 melanoma)
N#CC1=C(NC=O)Oc2c(ccc3ccccc23)C1c1ccccc1 (centres undefined),41.3%,15.1%,66.8%,31.9%,25.5%,41.3%,29.3%,8.89% (active),41.5%,10.2%,30.3%,94%,2.51% (active),30.8%,21.6%,18.3%,-33.1% (active),34.1%,60.2%,–
O=C(c1ccccc1)c1c(/C=C/c2ccc(Cl)cc2)nc2ccccc2c1/C=C/c1cccs1,107%,83.6%,99.3%,94.4%,104%,93.5%,102%,97.3%,87.7%,96.8%,96.6%,100%,84.1%,89.7%,93.5%,91.8%,100%,94.2%,102%,87.4%
COc1ccc(/C=C/c2c(C(=O)/C=C/c3cccs3)c(C)nc3ccccc23)cc1,82.7%,43.1%,107%,78.2%,77.4%,85.3%,86.3%,95.9%,83.8%,89.3%,59.5%,77.7%,72%,85.1%,85.6%,63%,70.3%,84.5%,92.4%,59.1%
O=C1CC(N2C(=O)/C(=C/C(Cl)=C\c3ccc([N+](=O)[O-])cc3)SC2=S)C(=O)N1c1ccc(O)cc1 (centres undefined),0.996% (active),6.6% (active),-39% (active),-10.3% (active),-70.5% (active),5.72% (active),-37.2% (active),-28.8% (active),-5.88% (active),-7.42% (active),-38.2% (active),-16.7% (active),14.9%,-9.69% (active),-39.5% (active),5.02% (active),-39.1% (active),-83.7% (active),-34% (active),-63.2% (active)
CCCCCS(=O)(=O)Nc1ccc(C(=O)O)cc1,103%,104%,98.2%,106%,114%,101%,110%,102%,95%,101%,109%,97.2%,92.3%,106%,92.8%,102%,100%,99.9%,111%,–
Cc1ccc(Nc2ccc(Nc3ccc(C)cc3)c3c2C(=O)c2cccc(O)c2C3=O)cc1,114%,94.3%,120%,88.7%,110%,104%,126%,105%,105%,104%,100%,117%,93.8%,104%,104%,78.9%,95.9%,91.5%,118%,–
CCCCCCCCn1ccc2cc(NC(=O)Cn3cc(CN4CCCC4)nn3)ccc21,66.9%,2.29% (active),-63.3% (active),11.6%,44.6%,46.2%,-68.3% (active),78.9%,51.6%,-66.5% (active),-45.6% (active),-57.8% (active),96.6%,0.775% (active),-35.5% (active),64.9%,30.7%,-85.1% (active),-70.9% (active),–
O=S(=O)(O)c1ccc(N/N=C/c2ccccc2Cl)cc1,116%,95.6%,109%,118%,125%,103%,108%,101%,116%,99.9%,97%,100%,94.6%,109%,99.5%,99.2%,103%,128%,111%,–
CCN1C(=O)N(CC)C2Nn3c(s/c(=C4\C(=O)N(C)c5ccccc54)c3=O)=NC21 (centres undefined),18.1%,14.9%,48.3%,43.6%,-17.4% (active),55.5%,52.2%,9.32% (active),61.8%,13.1%,29.7%,74.9%,9.74% (active),56.5%,39.7%,27.8%,36.4%,55.9%,59.3%,51%
COC(=O)CCC1=C(C)C2=NC1=CC1=NC(=CC3=NC(=Cc4[nH]c(/c(=C(/C)O)c4C)=C2)C(C(C)=O)=C3C)C(C)=C1CCC(=O)OC,110%,112%,96%,103%,112%,98.9%,104%,97.7%,90.3%,108%,99.8%,107%,90.6%,97.3%,98.9%,83.7%,103%,96%,115%,–
CCN(CC)c1ccc(C(=O)c2ccc(N(CC)CC)cc2)cc1,20.2%,14.7%,67.2%,18.4%,-36.5% (active),45.6%,11%,0.464% (active),76.2%,0.748% (active),27.4%,4.92% (active),-11.9% (active),38.7%,20.8%,26.4%,23.7%,32.6%,51.3%,–
C=C1C(=O)O[C@H]2[C@H]1CC/C(COC(=O)C(=O)c1c[nH]c3ccc(OC)cc13)=C\CC[C@@]1(C)O[C@@H]21,-89.8% (active),-7.42% (active),-71.4% (active),-64.8% (active),-93.1% (active),-53.2% (active),33.1%,-97.4% (active),-93.9% (active),-79.1% (active),-49.8% (active),-69.7% (active),-88.4% (active),-17.6% (active),-97.8% (active),-70% (active),-96.6% (active),-77.4% (active),-75.3% (active),–
Cc1ccc(C(=O)COc2cccc(/C=C3\Oc4ccccc4C3=O)c2)cc1,123%,75.8%,106%,83.1%,94.5%,120%,120%,103%,129%,101%,105%,114%,104%,99.4%,99.7%,101%,123%,104%,135%,–
CN(Cc1cnc2nc(N)nc(N)c2n1)c1ccc(C(=O)N[C@@H](CCc2nn[nH]n2)c2nn[nH]n2)cc1,32.8%,18.1%,68.9%,111%,71.1%,39%,40.8%,46.6%,55.8%,29.8%,25.2%,27%,76.6%,53.4%,50.6%,32.6%,41.2%,16.1%,103%,–
CC/C=C/C/C=C/C/C=C/C/C=C/C/C=C/C/C=C/CCC(=O)Nc1ccn([C@@H]2O[C@H](CO)[C@@H](O)C2(F)F)c(=O)n1,13.8%,38.4%,64.3%,54.9%,24.9%,19.1%,16.2%,7.06% (active),48.2%,-22.7% (active),41.7%,36.4%,37.4%,7.11% (active),22.4%,41%,31.3%,-49.9% (active),74.9%,–
